Screening results (PubChem)
Hits are enriched below; roughly 1.3% of the tested compounds scored in any of these assays.
Sa RN4220 lethal = S. aureus RN4220 growth inhibition; hit rate 0.33% among 330,000; OD600, 16 h; AID 1259311; inhibition, % (test concentration not listed); in the data active = inhibition above about 85%;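 also: plate controls were untreated cells for no effect and reference antibiotic for full effect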
BJeLR viability = BJeLR cell viability loss | BJeLR (HRASV12) viability, CellTiter-Glo ATP luminescence, 48 h | inhibition, % (no concentration beside the values) | hit rate 0.17% among 300,000 | AID 1554; in the data active = inhibition above about 50%; inconclusive = no clear call, values can overlap the other calls
SARS 3CLpro inh = SARS-CoV 3CLpro protease inhibition; P0C6X7; recombinant SARS-CoV 3CLpro, quenched FRET peptide cleavage; inhibition, % at 6 µM; hit rate 0.14% among 290,000; in the data active = inhibition above about 12%
ugtP null kill = compounds lethal to S. aureus RN4220 ugtP deletion mutant. OD600 growth, 16 h. growth inhibition, % (concentration not given with the values). AID 1259309. hit rate 0.54% among 330,000; in the data active = growth inhibition above about 68%;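 also: plate controls were untreated wells for no effect and antibiotic for full effect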
PfHsp40 rescue = restores yeast growth despite PfHsp40 toxicity | S. cerevisiae expressing PfHsp40, growth rescue, ATP luminescence | growth rescue, % at 12.5 µM | hit rate 0.68% among 340,000 | AID 504582; in the data active = growth rescue above about 28%, passing the limit was not always enough; inconclusive = no clear call, values can overlap the other calls;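 also: yeast W303a lacking pdr1 and pdr3 grown in galactose medium; growth measured after three days at 30 °C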
Active calls of the source: *; ? = inconclusive; nt = no result given; ! = a repeat was not active.

SMILES	Sa RN4220 lethal	BJeLR viability	SARS 3CLpro inh	ugtP null kill	PfHsp40 rescue
CCN(CCNS(=O)(=O)c1ccc2[nH]c(=O)sc2c1)c1ccccc1	-14.4	3.1	-1.0	99.4*	-0.1
CC(=O)c1c(N2CCOCC2)nc2ccc(Br)cc2c1-c1ccccc1	-7.3	-0.4	-0.6	85.1*	1.3
CN=c1scc(-c2cccs2)n1N=Cc1ccc(O)c(O)c1O	9.3	nt	nt	7.0	nt
CCOC(=O)C1(C(C)(C)CC)CC(CSc2nc3ccccc3[nH]2)OC1=O (stereo unspecified)	8.5	-16.6	-0.7	0.7	69.2*
CCOCCCNC(=O)C1(O)c2cc(Br)ccc2NC(=O)N1c1ccc(OCC)cc1 (stereo unspecified)	-3.6	1.6	-9.3	-2.7	50.7*
Cc1ccc(S(=O)(=O)NCCC(=O)NC2CCCCC2C)cc1 (stereo unspecified)	6.6	nt	nt	10.0	-1.0
O=C(c1ccccc1-c1nc(-c2ccccc2)no1)N1CCCC1	1.0	1.8	4.3	-0.6	?
Cc1ccc(N=C2SC(C(=O)Nc3ccc(OC(F)(F)F)cc3)C(N)=C2C(=O)Nc2c(C)cc(C)cc2C)cc1 (stereo unspecified)	100.0*	nt	8.7	100.4*	1.9
Cc1ccc(O)c(-c2cc(-c3cccc(Br)c3)n[nH]2)c1	86.9*	-8.4	3.7	85.3	119.3*
Cc1cccc(NC(=O)COC(=O)c2ccc([N+](=O)[O-])o2)c1C	10.3	5.2	-1.8	-0.3	53.2*
CC(C)NCc1nnc(-c2ccccc2Cl)o1	4.5	11.1	-3.3	0.4	-1.5
CCCCn1c(N)c(N(CC)C(=O)c2ccc([N+](=O)[O-])c(C)c2)c(=O)[nH]c1=O	-1.6	5.5	-3.2	1.4	-0.6
CCO[C@@H]1OC(C(=O)N2CCOCC2)=C[C@H](c2ccc(C(F)(F)F)cc2)[C@H]1CCCO	nt	9.2	-1.8	nt	-1.2
COc1ccc2nc(N3CCC(O)CC3)c(C#N)cc2c1	0.7	-7.5	-9.2	9.9	-0.2
Cc1ccccc1C(=O)NC(=S)Nc1sc2c(c1C#N)CCCC2	3.5	-5.1	5.6	12.2	71.5*
CCC1SC(=NN=Cc2ccco2)N(c2ccc(F)cc2)C1=O (stereo unspecified)	6.2	nt	nt	8.2	nt
O=c1cc(-c2ccc(O)cc2)oc2c(-c3c(O)cc(O)c4c(=O)cc(-c5ccc(O)cc5)oc34)c(O)cc(O)c12	-0.2	nt	nt	-16.2	1.5
O=C(c1ccc(F)cc1)C1CCN(C(=O)Nc2ccc(F)cc2)CC1	-4.9	-3.7	-2.0	-2.8	2.0
O=C(/C=C/c1ccccc1)Nc1cccc(C(=O)NCCCc2ccccc2)c1	nt	nt	nt	nt	1.4
COc1cc2nc(CC(C)C)n(NC(=O)c3ccccc3)c(=O)c2cc1OC	-0.4	5.8	0.9	-2.2	0.1
CN(C)S(=O)(=O)c1cccc(NC(=O)COC(=O)c2ccc([N+](=O)[O-])o2)c1	2.8	5.5	1.2	4.8	-0.8
Cc1ccc(S(=O)(=O)Nc2nc(-c3ccccc3)cs2)cc1	0.2	-4.6	4.7	3.5	1.6
O=[N+]([O-])c1cc2oc3c(c2c(C=NCc2ccncc2)c1O)CCCC3	7.3	nt	3.3	-11.1	47.6*
CCCCCCOc1ccc(CN2CCN(C)CC2)cc1	0.3	-9.4	-1.4	85.7*	-1.2
C[C@@H]1C=CC(=O)O[C@@H]1c1ccc(C(F)(F)F)cc1	nt	92.2*	-2.8	nt	nt
SMILES	Sa RN4220 lethal	BJeLR viability	SARS 3CLpro inh	ugtP null kill	PfHsp40 rescue
CCCCCCCCCC[n+]1cccc2c3ccccc3ccc21	100.5*	59.7*	-1.8	100.0*	133.2*
COc1cc(C2(c3ccc(O)c(OC)c3)C(=O)Nc3c(Br)cc(Br)cc32)ccc1O	-12.1	-11.9	nt	-16.1	65.7*
CCn1c2ccccc2c2nc3cc(C(=O)O)ccc3nc21	16.2	nt	0.8	-1.8	?
CC(/C=C1\SC(=S)N(CCC(=O)Nc2cccc(C(=O)O)c2)C1=O)=C\c1ccccc1	77.6	2.5	-2.5	86.0*	0.9
CCc1ccccc1N(C(=O)c1cccs1)C1C=CS(=O)(=O)C1 (stereo unspecified)	4.5	-6.5	-4.3	4.8	33.6*
O=C(/C=C/c1ccccc1)NC(=S)Nc1ccccc1	-0.7	1.4	1.0	63.6	101.9*
Cc1cc(Nc2ncc(Cl)cc2Cl)n(-c2ccccc2C)n1	7.1	-3.7	6.3	1.8	-0.2
Cc1ccccc1C(=O)NC1CCN(Cc2nnnn2Cc2ccc(F)cc2)CC1	4.5	3.0	-3.2	-1.8	-0.1
CC1(C)Cc2cccc(OCC(=O)N3CCN(c4cccc(C(F)(F)F)c4)CC3)c2O1	2.3	3.2	nt	-2.1	41.0*
CN(C)CCN(C(=O)c1ccc(S(=O)(=O)N(C)c2ccccc2)cc1)c1nc2cc3c(cc2s1)OCCO3	1.5	2.5	-0.6	9.2	1.1
Cc1nn(CCC(N)=S)c2nc(-c3cccs3)cc(C(F)(F)F)c12	0.0	-4.6	0.2	-18.1	222.6*
CC(Sc1ccc(Cl)cc1)C(=O)NCC(c1ccco1)N1CCCCC1 (stereo unspecified)	4.4	2.6	nt	3.5	34.5*
CCCSc1nc2c(cnn2-c2ccccc2)c(=O)n1N	4.1	3.0	-1.6	5.7	1.6
CC(C)(C=NO)/[N+]([O-])=C/C=[N+](\[O-])C(C)(C)C=NO	2.9	nt	nt	-2.6	nt
CCCCn1c(N)c(N(CCC(C)C)C(=O)c2ccccc2-n2cnnn2)c(=O)[nH]c1=O	4.8	nt	nt	11.4	-1.9
O=C(COC(=O)c1ccc([N+](=O)[O-])o1)Nc1ncc(Cl)cc1Cl	nt	nt	nt	nt	49.2*
Cc1ccc2c(c1)Oc1ccc([N+](=O)[O-])cc1C(=O)N2	1.7	-1.8	-0.1	-3.3	-1.9
Cc1cc(C)cc(NC(=S)N2CCN(c3ccc(F)cc3)CC2)c1	2.7	-2.6	-1.7	-0.6	-0.9
COc1ccc(C(=O)Cn2nc(CNc3ccc(Br)cc3)[n+]3c2CCCCC3)cc1	98.8*	-6.2	0.2	98.2*	-0.9
Cc1ccc(S(=O)(=O)Nc2ccccc2C(=O)Nc2nc(-c3ccc(F)cc3)cs2)cc1	88.9*	27.9	5.5	89.0*	?
COc1ccccc1C(=O)Nc1ccnn1C1CCN(Cc2cnn(C)c2C)CC1	1.9	-5.1	2.0	4.0	0.8
COc1ccc(-n2c(SC(C)C(=O)N3CCOCC3)nc3ccccc3c2=O)cc1 (stereo unspecified)	3.0	10.4	1.6	10.1	1.1
CCC(=O)N1CCN(c2ccc(NC(=S)NC(=O)c3cc4ccccc4o3)cc2)CC1	-0.5	5.7	-0.4	72.1	0.1
CCOC(=O)c1c(NC(=O)COc2ncnc3ccccc23)sc(C(C)=O)c1C	2.9	-12.4	3.7	-5.4	-0.6
CCCc1cc(=O)oc2cc(C)cc(OCC(=O)O)c12	-4.9	-1.5	-1.7	-4.7	1.2
CCOC(=O)[C@@H]1[C@H]2COc3ccccc3[C@H]2N2C(=O)N(c3ccc(F)cc3)C(=O)[C@]12C	nt	8.1	-1.8	nt	1.3
COc1cc(OC)cc(N2C(=O)CC(N3CCC(C(=O)N4CCCCC4)CC3)C2=O)c1 (stereo unspecified)	-1.4	0.2	-0.1	-3.8	67.2*
